KCNQ2 pot: enhances the rat KCNQ2 potassium channel; O88943; CHO-K1 KCNQ2, FluxOR thallium flux fluorescence; active compounds read high; B-score at 10 µM; 310,000 tested, 0.54% active; AID 2239;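 active = fluorescence ratio B-score at least 3 SD of library B-scores, with initial fluorescence B-score within 3 of them, cut at about 5.3 in these data; same plate scores as AID 2156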;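 note: B-score of peak minus minimum over baseline fluorescence ratio after K+ and Tl+ stimulus; positive B-score means potentiation of KCNQ2 with more thallium influx and brighter signal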
KCNQ2 inh: blocks the rat KCNQ2 potassium channel. CHO-K1 KCNQ2, FluxOR thallium flux, 20 min; active compounds read low. B-score at 10 µM. 310,000 tested, 1.1% active. AID 2156;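 active = fluorescence ratio B-score at most minus 3 library SDs, with starting brightness B-score within 2 library SDs, cut at about -5.5 in these data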
KCNQ2 inh conf: rat KCNQ2 channel inhibition, confirmatory screen | shares compounds with KCNQ2 inh | KCNQ2-expressing cells, thallium flux; active compounds read low | activity change, negative = inhibition, % at 10 µM | 1,000 tested, 57% active | AID 493025;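 note: 0% = vehicle wells and values are ratio percent relative to vehicle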
KCNQ1 spec: human KCNQ1 activity in KCNQ2 inhibitor specificity screen; shares compounds with KCNQ2 inh; KCNQ1-expressing cells, FluxOR thallium flux fluorescence; active compounds read low; activity change, negative = inhibition, % at 10 µM; 1,000 tested, 15% active; AID 493026;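 active = activity change at least 3 SD of negative controls below their mean in both duplicate wells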;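 note: CHO cells stably transfected with KCNQ1 and depolarized by potassium stimulus; peak minus minimum fluorescence over baseline after thallium addition; 0% = vehicle negative control and -100% = blank without thallium stimulus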
Target sequence (P51787 whole entry, looked up): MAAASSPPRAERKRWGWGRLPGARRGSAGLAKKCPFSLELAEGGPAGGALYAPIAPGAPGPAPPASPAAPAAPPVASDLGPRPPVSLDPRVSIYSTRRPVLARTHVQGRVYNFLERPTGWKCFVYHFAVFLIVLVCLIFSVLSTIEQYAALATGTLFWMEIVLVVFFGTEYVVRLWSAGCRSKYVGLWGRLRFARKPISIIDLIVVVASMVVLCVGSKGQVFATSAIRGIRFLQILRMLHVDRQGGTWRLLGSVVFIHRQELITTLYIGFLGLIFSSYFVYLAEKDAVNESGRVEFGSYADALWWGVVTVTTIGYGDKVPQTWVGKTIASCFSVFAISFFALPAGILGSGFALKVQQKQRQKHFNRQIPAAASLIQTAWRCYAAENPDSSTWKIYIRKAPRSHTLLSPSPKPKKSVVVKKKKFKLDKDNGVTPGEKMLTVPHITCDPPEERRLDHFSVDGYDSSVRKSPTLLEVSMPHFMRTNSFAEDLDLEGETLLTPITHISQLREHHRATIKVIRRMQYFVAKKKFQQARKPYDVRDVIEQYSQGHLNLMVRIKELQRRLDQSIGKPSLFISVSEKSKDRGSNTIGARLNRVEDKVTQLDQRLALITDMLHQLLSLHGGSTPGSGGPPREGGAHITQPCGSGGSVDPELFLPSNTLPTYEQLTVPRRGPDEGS
CHO Tl ctr: counter-screen for KCNQ2 inhibitors: effect in parental CHO cells; shares compounds with KCNQ2 inh; thallium flux counter-screen; active compounds read low; activity change, % at 10 µM; 1,000 tested, 14% active;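 note: 0% = vehicle negative controls with stimulus buffer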
KCNQ2 inh confirm: rat KCNQ2 inhibition confirmed by electrophysiology | shares compounds with KCNQ2 inh | KCNQ2-expressing cells, automated patch clamp current | calls only at 10 µM | 550 tested, 49% active | AID 588531
An asterisk follows results filed as active; i = inactive; . = not tested or not shown; + = active, no number. This is a sample that favours compounds with a hit; in the whole collection about 1.6% have one here. Unless noted, the rule behind the calls is not given here.

SMILES	KCNQ2 pot	KCNQ2 inh	KCNQ2 inh conf	KCNQ1 spec	CHO Tl ctr	others
CCN(CC)C(=O)c1cc2c(=O)c3cc(F)ccc3oc2nc1C	-9.6	-9.6*	-23%*	i	i	KCNQ2 inh confirm=+
CC1=CC(C)(C)NC(=S)N1c1ccc(C)c(C)c1	0.02	i	.	.	.
CCOC(=O)c1c(-c2ccc(-c3ccccc3)cc2)csc1NC(=O)CNCCN(C)C	-8.8	-8.8*	i	i	i
CC12CC(NC(=O)N1c1cccc(C(=O)N3CCN(c4ccccc4)CC3)c1)c1ccccc1O2 (stereo not given)	-7.3	-7.3*	i	i	i
CC(=O)Nc1ccc2c(c1)nc(CCN1CCN(c3ccccn3)CC1)n2C	.	i	.	.	.
N=c1c2c(ncn1CCCO)Oc1c(ccc3ccccc13)C2c1ccccc1 (stereo not given)	.	i	.	.	.
CN(C)C(C(=O)Nc1cc(Cl)cc(Cl)c1)c1ccccc1 (stereo not given)	-8.3	-8.3*	-29%*	i	i	KCNQ2 inh confirm=+
Cc1cccc(/C=N/n2c(C)nc3ccccc3c2=O)c1	.	i	.	.	.
COc1ccc(S(=O)(=O)N2CCC3(CC2)OCCN3S(=O)(=O)c2ccc(C)cc2)cc1OC	0.69	i	.	.	.
CCN(CC(=O)Nc1ccc(OC)cc1)C(=O)Cc1cccs1	0.53	i	.	.	.
Clc1ccccc1CSc1cc2c(nn1)-c1ccccc1CC2	-8.1	-8.1*	-19%*	i	i	KCNQ2 inh confirm=i
C=CCn1c(CCCNC(=O)C(C)(C)C)nc2ccccc21	1.2	i	.	.	.
C=CCn1c(=O)c(C(=O)NCc2ccccc2Cl)c(O)c2ccccc21	-7.1	-7.1*	i	i	i
O=C(CNC(c1ccccc1)c1ccccc1)Nc1ccccc1F	.	i	.	.	.
Cc1ccc(CN(Cc2cccnc2)C(=O)CN2C(=O)COc3ccccc32)o1	.	i	.	.	.
O=C(c1n[nH]c2c1CCCC2)n1ccnc1	0.66	i	.	.	.
Cc1nc(-c2c(C(=O)NNC(=O)Nc3c(C)cccc3C)noc2C)cs1	.	i	.	.	.
Cc1nc(Sc2ccccc2)c(C#N)cc1-c1ccccc1	-9.3	-9.3*	i	i	i
COC(=O)c1ccc(COc2cccnc2[N+](=O)[O-])cc1	.	i	.	.	.
O=C(N1CCN(c2ncccn2)CC1)C12CC3CC(CC(C3)C1)C2	0.58	i	.	.	.
CCc1ccc(-c2nc(SCC(=O)NC3CC3)n[nH]2)cc1	0.81	i	.	.	.
c1cnc(N2CCN(Cc3c[nH]c4ccccc34)CC2)nc1	.	i	.	.	.
CC(C)(C)c1ccc(C(=O)NC(=S)N2CCCC2)cc1	2.1	i	.	.	.
CCOC(=S)SCC(=O)N1CCc2cc(OC)ccc2C1C1C(=O)CCCC1=O (stereo not given)	.	i	.	.	.
O=C(OCc1ccccc1)C1=NNC2C(=O)N(c3ccc(Br)cc3)C(=O)C12 (stereo not given)	2.1	i	.	.	.
SMILES	KCNQ2 pot	KCNQ2 inh	KCNQ2 inh conf	KCNQ1 spec	CHO Tl ctr	others
Cc1cc(C(=O)NC(C)C2CC2)c(Cl)cc1Cl (stereo not given)	.	i	.	.	.
Cc1cccc(Oc2cc(NC(=O)c3ccccc3)cc([N+](=O)[O-])c2)c1	-7.3	-7.3*	i	i	i
COc1cc(C(=O)Nc2ccccc2N2CCCCC2)cc(OC)c1OC	-7.4	-7.4*	-39%*	-28%*	i	KCNQ2 inh confirm=+
COC(=O)c1ccc(OCc2nn[nH]n2)cc1	.	i	.	.	.
COCCCNCCCOc1ccc(C(C)(C)c2ccccc2)cc1	0.52	i	.	.	.
CCOc1ccc(C(=O)Nc2nnc(C3=COCCO3)o2)cc1	2.9	i	.	.	.
COc1cc(OC)cc(C(=O)Nn2cc(C(=O)Nc3c(F)cccc3F)c3ccccc3c2=O)c1	-6.9	-6.9*	i	i	i
CC(NC(=O)CCC(=O)c1ccccc1)c1ccc(F)cc1 (stereo not given)	-8.8	-8.8*	i	i	i
CC(C)N(Cc1ccccc1)C(=O)CN1C(=O)NC(Cc2ccccc2)(c2ccccc2)C1=O (stereo not given)	.	i	.	.	.
CCOC(=O)C(C)Sc1nc(-c2ccco2)cc(C(F)(F)F)c1C#N (stereo not given)	-8.8	-8.8*	-37%*	-39%*	-37%*	KCNQ2 inh confirm=i
Cc1ccc(N2C(=O)c3ccccc3C2Nc2ccccc2)nc1 (stereo not given)	.	i	.	.	.
Cc1cc(C)nc(-n2ncc3c2CC(C)CC3=O)n1 (stereo not given)	1.2	i	.	.	.
CS(=O)(=O)c1ccc2nc(NC(=O)c3ccco3)sc2c1	0.64	i	.	.	.
Cc1cccnc1Nc1nc(-c2ccccn2)cs1	1.9	i	.	.	.
COc1ccc(N2Cc3ccccc3/C2=N\C(=O)Nc2ccccc2)cc1	-7.1	-7.1*	-28%*	i	i	KCNQ2 inh confirm=+
O=C(CNC(=O)c1ccccc1F)OCCOc1cccc(Cl)c1	.	i	.	.	.
C[C@@H]1CC=C[C@H]2[C@H]1C(=O)N(Cc1ccccc1)[C@H]2c1ccoc1	.	i	.	.	.
O=C(CN(c1ccc(Cl)c(Cl)c1)S(=O)(=O)c1ccccc1)N1CCc2ccccc2C1	-9.4	-9.4*	-33%*	i	i	KCNQ2 inh confirm=+
CC1CCN(c2oc(-c3ccccc3Cl)nc2C#N)CC1	.	i	.	.	.
CCC(=O)N1CCN(c2ccccc2NC(=O)c2cccc(C)c2)CC1	.	i	.	.	.
C=CCn1c(NS(=O)(=O)c2ccccc2)c(S(=O)(=O)c2ccc(C)cc2)c2nc3ccccc3nc21	.	i	.	.	.
CC(=O)c1cccc(NC(=O)COC(=O)C2=COCCO2)c1	1.1	i	.	.	.
CC(=O)Nc1ccc(NC(=O)C(C)Sc2nc3ccccc3c(=O)n2CC2CCCO2)cc1 (stereo not given)	0.03	i	.	.	.
COc1ccc(C(=O)NCC(c2ccco2)N2CCc3ccccc3C2)cc1 (stereo not given)	.	i	.	.	.
O=C(OCc1ccccc1Cl)c1ccccc1C(=O)c1ccccc1	-8.3	-8.3*	-36%*	-36%*	-34%*	KCNQ2 inh confirm=i
SMILES	KCNQ2 pot	KCNQ2 inh	KCNQ2 inh conf	KCNQ1 spec	CHO Tl ctr	others
O=C(O)c1ccccc1C(=O)Nc1ccccc1	0.79	i	.	.	.
CCN(CC)C(=O)CSc1nc2ccccc2c(=O)n1CC	0.8	i	.	.	.
O=C(OCC1OC(n2ncc(=O)[nH]c2=O)C(OC(=O)c2ccccc2)C1OC(=O)c1ccccc1)c1ccccc1 (stereo not given)	-11	-11*	-22%*	i	i	KCNQ2 inh confirm=i
O=C(CCN1CCOCC1)c1ccc2c(c1)OCCO2	-7.4	-7.4*	i	i	i
CN(C)C(=O)COC(=O)[C@H](Cc1ccccc1)NC(=O)c1ccco1	.	i	.	.	.
O=C(CSc1nc2ccccc2s1)NC1CCCc2ccccc21 (stereo not given)	.	i	.	.	.
Cc1ccc2[nH]c(=O)c(C(c3nnnn3C3CCCC3)N3CCCc4ccccc43)cc2c1 (stereo not given)	0.06	i	.	.	.
Cc1ccc(CN2CCSc3ccc(C(=O)NC4CCCC4)cc32)cc1	.	i	.	.	.
NC(=O)C(c1ccc(Cl)cc1)c1ncc(C(F)(F)F)cc1Cl (stereo not given)	3.4	i	.	.	.
CCCC[C@@H]1C[C@H]1[C@@H](NC(=O)c1cccs1)c1ccc(C(F)(F)F)cc1	-8.7	-8.7*	-18%*	i	i	KCNQ2 inh confirm=i

Source: PubChem BioAssay (Johns Hopkins Ion Channel Center)
